High-throughput results (PubChem BioAssay)
FLuc modulator: qHTS profiling assay for firefly luciferase inhibitor/activator using purifed enzyme and Km concentrations of substrates (counterscreen for miR-21 project) | Luciferin 4-monooxygenase (Photinus pyralis), P08659 | 360,000 tested, 6.9% active | purified FLuc, Km substrates, luminescence inhibition | Potency, µM (top dose mostly 57.5 µM), usual class: inhibitors; note: nearly all actives have a fitted effect of over 55% in size
Target sequence (P08659 whole entry, looked up): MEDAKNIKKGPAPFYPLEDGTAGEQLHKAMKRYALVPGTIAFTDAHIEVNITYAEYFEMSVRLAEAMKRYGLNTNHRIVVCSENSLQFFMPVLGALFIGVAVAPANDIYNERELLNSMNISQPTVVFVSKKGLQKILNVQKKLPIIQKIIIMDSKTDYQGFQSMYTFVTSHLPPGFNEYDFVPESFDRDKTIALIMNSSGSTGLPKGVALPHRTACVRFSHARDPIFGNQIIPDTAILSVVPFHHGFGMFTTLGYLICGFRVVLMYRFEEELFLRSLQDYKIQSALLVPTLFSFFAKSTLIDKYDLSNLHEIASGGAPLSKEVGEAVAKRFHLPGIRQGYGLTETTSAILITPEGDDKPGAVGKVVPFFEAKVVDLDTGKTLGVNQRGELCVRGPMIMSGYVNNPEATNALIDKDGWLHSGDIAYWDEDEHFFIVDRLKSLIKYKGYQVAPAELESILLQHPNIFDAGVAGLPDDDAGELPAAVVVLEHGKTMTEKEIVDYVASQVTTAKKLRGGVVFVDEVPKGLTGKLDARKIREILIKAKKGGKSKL
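Biochemical qHTS of compounds, final roughly 60 µM downward over six points, against 10 nM purified firefly luciferase using Km concentrations of substrates (10 uM D-luciferin, 10 uM ATP) in Tris acetate pH 7.5 buffer; luminescence output.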
Luc counter: Counterscreen for Luciferase (Kinase-Glo TM) Inhibition | Luciferin 4-monooxygenase (Photuris pensylvanica), Q27757 | Kinase-Glo luciferase, ATP luminescence, 8 min | Potency, µM (top dose mostly 38.3 µM), hits mostly inhibitors | 200,000 tested, 0.28% active | AID 1379, 2008; note: nearly all actives have a fitted effect of over 60% in size
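Inhibition of Kinase-Glo luciferase light generation was assessed at 10 uM ATP in pH 7.2 imidazole buffer, with luminescence measured after eight minutes at ambient temperature.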
Rab9 prom act: qHTS Assay for Rab9 Promoter Activators | Huh7 Rab9 promoter-luciferase reporter, luminescence, 24 h | Potency, µM (highest dose often 9.22 µM), most hits filed as activators | 320,000 tested, 2.8% active | AID 485297, 2010; note: nearly all actives have a fitted effect of over 60% in size
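Huh7 cells stably carrying Rab9 promoter–luciferase reporter, plated 1500 cells/well, compound added after 2 h and incubated 24 h at 37 °C; luciferase luminescence then read after 10 min with detection reagent.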
ELG1 genotox: qHTS screen for small molecules that induce genotoxicity in human embryonic kidney (HEK293T) cells expressing luciferase-tagged ELG1. Potency, µM (highest dose often 46 µM), usual class: activators. AID 504466, 2011. HEK293T ELG1-luciferase reporter, luminescence, 16 h. 330,000 tested, 1.3% active; note: nearly all actives have a fitted effect of over 60% in size
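DMSO vehicle served as control against compound-treated ELG1-luciferase HEK293T cells; exposure lasted 16 hr at 37 °C and 5% CO2, followed by ONE-Glo luminescence detection after 30 min.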
SMN2 splice enh: qHTS Assay for Enhancers of SMN2 Splice Variant Expression | HEK293 SMN2-luciferase splicing reporter, luminescence, 30-36 h | Potency, µM (highest dose often 46.1 µM), most hits filed as activators | 210,000 tested, 2.8% active | AID 1458, 2008; note: nearly all actives have a fitted effect of over 55% in size
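qHTS luciferase splicing reporter: luminescence rises when SMN2 exon 7 is included in transfected HEK293 cells. Compound exposure lasted 30-36 h at 37C, with 4.5 mM final sodium butyrate as control, followed by a ONE-Glo read.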
NPC1 promoter act: qHTS Assay for NPC1 Promoter Activators; AID 485313, 2010; 320,000 tested, 2.4% active; Huh7 NPC1 promoter luciferase reporter, 24 h; Potency, µM (doses to about 9.22 µM), actives largely listed as activators; note: nearly all actives have a fitted effect of over 60% in size
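Compounds in DMSO were transferred onto Huh7 NPC1-luciferase reporter cells pre-incubated 2 h; after 24 h at 37 °C, Amplite reagent was dispensed and luminescence recorded 10 min later.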
Each line names hits and unclear results; the compound was inactive in the other large screens. This is a sample that favours compounds with a hit; in the whole collection about 7.3% have one here. Calls come from the whole dose curve; as a rule, active = well fitted curve in the direction sought with a large enough effect; inconclusive = small, poorly fitted or top-dose-only effect, or another doubt; inactive = no such curve, though single readings can be large; an effect the other way counts as inactive or inconclusive.

Cc1ccc(NC(=[OH+])c2cc3ccccc3cc2O)c(C)c1.Cc1ccc(NC(=[OH+])c2cc3ccccc3cc2O)c(C)c1.[Ni]	none (no result: FLuc modulator, Rab9 prom act, ELG1 genotox, NPC1 promoter act)
COC(=O)c1ccc(-c2nc(-c3ccc(Br)o3)no2)cc1	FLuc modulator 1.7µM, Rab9 prom act 4µM, ELG1 genotox inconclusive, NPC1 promoter act 3.2µM
CC(Cl)CCl (stereo not given)	none (no result: FLuc modulator, Luc counter, Rab9 prom act, ELG1 genotox, NPC1 promoter act)
O=c1nc(/C=C/c2ccc(Cl)cc2Cl)cc(C(F)(F)F)[nH]1	FLuc modulator 11µM (no result: Luc counter, SMN2 splice enh)
Nc1nc(SCc2ccc(Cl)cc2Cl)n[nH]1	FLuc modulator inconclusive, ELG1 genotox 21µM, SMN2 splice enh inconclusive
Cc1ccnc(-n2c(C)cc(C=C3C(=O)N(C)C(=S)N(C)C3=O)c2C)c1	FLuc modulator 19µM
Cc1ccc(C(=O)COC(=O)Cc2ccccc2)cc1	FLuc modulator 0.95µM, ELG1 genotox inconclusive (no result: Luc counter, SMN2 splice enh)
O=C1C2C3CCC(C3)C2C(=O)N1c1ccc(OS(=O)(=O)c2ccccc2)cc1 (stereo not given)	FLuc modulator 12µM, Rab9 prom act 1.1µM, ELG1 genotox inconclusive, NPC1 promoter act 3.5µM
O=C(Nc1ccc2ccccc2c1)c1nn(C23CC4CC(CC(C4)C2)C3)cc1Br	none
O=C(Cc1ccccc1)OCC(=O)c1ccc(F)cc1	none (no result: FLuc modulator, Luc counter, Rab9 prom act, SMN2 splice enh, NPC1 promoter act)
N#CSCSC#N	none (no result: FLuc modulator, Luc counter, Rab9 prom act, ELG1 genotox, NPC1 promoter act)
CCN(CC)c1ccc(C=C2C(=O)N(C)C(=S)N(C)C2=O)o1	FLuc modulator inconclusive, Rab9 prom act inconclusive, ELG1 genotox inconclusive, SMN2 splice enh inconclusive
COC(=O)c1ccc(-n2c(C)nc3ccccc3c2=O)cc1	none
CN(C)CCC(C#N)(c1ccccc1)c1ccccc1	none (no result: FLuc modulator, Rab9 prom act, ELG1 genotox, NPC1 promoter act)
Clc1ccc(Cl)c(Cl)c1	none (no result: FLuc modulator, Luc counter, Rab9 prom act, ELG1 genotox, NPC1 promoter act)
COc1cc(/C=C(/C)[N+](=O)[O-])ccc1OCc1ccccc1Cl	FLuc modulator 13µM
Cc1nc(Cl)sc1C(=O)Nc1ccc2ccccc2c1	FLuc modulator 7.6µM, Rab9 prom act inconclusive, ELG1 genotox inconclusive, SMN2 splice enh 13µM
c1ccc2c(c1)CCCC2	none (no result: FLuc modulator, Luc counter, Rab9 prom act, ELG1 genotox, NPC1 promoter act)
CC1(C)CCC(C)(C)c2c1ccc(O)c2Cc1c(O)ccc2c1C(C)(C)CCC2(C)C	none (no result: FLuc modulator, Rab9 prom act, ELG1 genotox, NPC1 promoter act)
C[C@@H]1O[C@@H](O[C@H]2C[C@@H](O)[C@]3(CO)[C@H]4[C@H](O)C[C@]5(C)[C@@H](C6COC(=O)C6)CC[C@]5(O)[C@@H]4CC[C@]3(O)C2)[C@H](O)[C@H](O)[C@H]1O (stereo not given in full)	SMN2 splice enh 0.79µM
CN(C)c1ccc(/C=C/C=C/c2sc3ccccc3[n+]2C)cc1	FLuc modulator inconclusive (no result: Luc counter, SMN2 splice enh)
COc1cc(/C=C/[N+](=O)[O-])ccc1O	FLuc modulator inconclusive, SMN2 splice enh inconclusive
CN(C)c1ccc(/C=C/c2cc[n+](C)c3ccccc23)cc1	FLuc modulator inconclusive, Luc counter 13µM
CCC1CN2CCc3cc(OC)c(OC)cc3C2CC1CC1NCCc2cc(OC)c(OC)cc21 (stereo not given)	none (no result: FLuc modulator, Rab9 prom act, ELG1 genotox, NPC1 promoter act)
O=C(Cc1ccccc1)OCC(=O)c1ccccc1	FLuc modulator 6.7µM (no result: Luc counter, SMN2 splice enh)
Cc1cc(C=C2C(=O)N(C)C(=S)N(C)C2=O)c(C)n1-c1ccncc1	FLuc modulator 27µM (no result: Luc counter, SMN2 splice enh)
O=NN(c1ccccc1)c1ccccc1	none (no result: FLuc modulator, Luc counter, Rab9 prom act, ELG1 genotox, NPC1 promoter act)
COc1ccc2nc(NC(=O)CCc3nc(C4=CCN(C)CC4)no3)sc2c1	FLuc modulator 21µM
CN(C)C(=O)Nc1ccc(Cl)cc1	none (no result: FLuc modulator, Luc counter, Rab9 prom act, ELG1 genotox, NPC1 promoter act)
Nc1cc2nc3ccccc3nc2cc1N	FLuc modulator 19µM, NPC1 promoter act inconclusive (no result: Luc counter, SMN2 splice enh)
CCOc1ccc(NC(=O)C(=S)NC2CCCCC2)cc1	FLuc modulator 13µM, Rab9 prom act inconclusive, ELG1 genotox inconclusive, SMN2 splice enh inconclusive, NPC1 promoter act inconclusive
C#CC(CC)(CC)NC(=O)Nc1ccc(OCC)cc1	none
Cn1cnc2cc(NC(=O)c3ccc(Cl)cc3)ccc21	FLuc modulator 12µM, Rab9 prom act 2.8µM, ELG1 genotox inconclusive, SMN2 splice enh 11µM, NPC1 promoter act 2.8µM
